Measurements taken from PubChem BioAssay (NCATS).
Where “and” joins values, the source holds several entries; their conditions need not be identical. Equal entries are not always repeated. Results filed as inconclusive are left out. Some compounds were tested as several samples or in several runs, with calls that do not always agree. Values without a mark were called inactive. Calls of active or inactive are those of the source. Calls come from the whole dose curve; as a rule, active = well fitted inhibition curve with a large enough effect; inconclusive = small, poorly fitted or top-dose-only effect; inactive = flat fitted curve, though single readings scatter.

The compounds below were run on HEK293 (assay: Cytotoxic Profiling of Annotated Libraries Using Quantitative High-Throughput Screening (AID 1296008; note: nearly all actives have a fitted effect of over 60% in size)). Settings: Five cell lines viability, CellTiter-Glo ATP luminescence, 48-72 h; max response: stronger effect = lower value.
In short: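 Cytotoxicity was measured as CellTiter-Glo ATP luminescence, read after 10 min at room temperature. Compound treatment of the cells lasted 48 or 72 hr at 37 degrees Celsius in a qHTS format.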
% is set by controls: 0 for no effect and ±100 for the full control effect; potency is the fitted concentration of half-maximal effect.

Structure (SMILES) | max response | outcome | Potency
Cc1cc2cc3c(C)cc(=O)oc3c(C)c2o1 | -0.492% | inactive | 
COc1ccc2cc([C@H](C)C(=O)O)ccc2c1 | 0.939% | inactive | 
COc1cc(C(C)=O)ccc1OCCCN1CCC(c2noc3cc(F)ccc23)CC1 | -12.6% |  | 
Cc1ccc(C)c(OCCCC(C)(C)C(=O)O)c1 | 4.9% and 0.17% |  | 
CCC[C@@H]1C[C@@H](C(=O)N[C@@H]([C@H]2O[C@H](SC)[C@H](O)[C@@H](O)[C@H]2O)[C@@H](C)O)N(C)C1 | -5.82% and -16.1% |  | 
Clc1ccc(C(Cn2ccnc2)OCc2ccc(Sc3ccccc3)cc2)c(Cl)c1 (stereo not drawn) |  | inactive | 26.4 µM (active)
CS(=O)(=O)OCCCCOS(C)(=O)=O | -5.94% | inactive | 
CC(=O)NC[C@H]1CN(c2ccc(N3CCOCC3)c(F)c2)C(=O)O1 |  |  | 13.2 µM (active)
CC1=C(C)C(=O)C(C(CCCCCC(=O)O)c2ccccc2)=C(C)C1=O (stereo not drawn) | -12.9% | inactive | 
COc1cc2nc(N3CCN(C(=O)C4CCCO4)CC3)nc(N)c2cc1OC (stereo not drawn) | -14.3% and 0.884% |  | 
CCC1=C(C)CN(C(=O)NCCc2ccc(S(=O)(=O)NC(=O)NC3CCC(C)CC3)cc2)C1=O (stereo not drawn) |  | inactive | 
Clc1ccc(C(Cn2ccnc2)OCc2c(Cl)cccc2Cl)c(Cl)c1 (stereo not drawn) |  |  | 7.5 µM (active)
O=C(O)CCNC(=O)c1ccc(N=Nc2ccc(O)c(C(=O)O)c2)cc1 | -9.94% and 3.93% |  | 
